Measured values published in article PMC10812921, “Transcriptional Coactivator BOB1 (OBF1, OCA-B) Modulates the Specificity of DNA Recognition by the POU-Domain Factors OCT1 and OCT2 in a Monomeric Configuration”.

Biological target: POU1 (OCT1 POU domain) (human, UniProt P14859 260-458)
Test: EMSA-SELEX-seq; no BOB1; 20 mM Tris-HCl pH 7.6, 140 mM NaCl, 10% glycerol, 0.5 mM EDTA, 0.05% Triton X-100, 0.1 mg/mL BSA, 0.1 mg/mL poly(dI-dC), 5 mM DTT, room temperature, 20 min; high values mean tight binding
Settings: protein: recombinant; dsDNA, one strand shown
Method in brief: (§1)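 With or without 28 ng coactivator protein, 30 ng of tagged POU-domain protein was combined with 300 ng of a PCR-amplified double-stranded random 35-nt library in 20 μL Tris–HCl pH 7.6 binding buffer for 20 min at RT. The protein came from E. coli BL21 and had been purified under denaturing conditions and renatured. Four rounds of cutting complex bands from native 6% PAGE, elution and PCR amplification preceded Illumina sequencing. The binding preference figure is the percentage of sequenced 8-mers matching a motif pattern.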

Sequence of POU1 (OCT1 POU domain) (P14859 260-458): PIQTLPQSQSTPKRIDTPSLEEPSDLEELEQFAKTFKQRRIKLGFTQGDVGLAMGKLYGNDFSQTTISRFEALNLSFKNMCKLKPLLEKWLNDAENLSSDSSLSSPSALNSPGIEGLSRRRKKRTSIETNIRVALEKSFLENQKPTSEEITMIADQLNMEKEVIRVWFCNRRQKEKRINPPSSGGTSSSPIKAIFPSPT

Sequence	binding signal
AGGACAAT	0.042 % of ANNNNAAN 8-mers
ACGTCAAA	0.0271 % of ANNNNAAN 8-mers
ACTATAAG	0.029 % of ANNNNAAN 8-mers
AATCTAAC	0.0328 % of ANNNNAAN 8-mers
ACTTTAAG	0.0336 % of ANNNNAAN 8-mers
AGCGGAAC	0.0183 % of ANNNNAAN 8-mers
AATGCAAA	1.36 % of ANNNNAAN 8-mers
ATTTAAAG	0.183 % of ANNNNAAN 8-mers
ATGCGAAC	0.04 % of ANNNNAAN 8-mers
ATCCCAAT	0.0317 % of ANNNNAAN 8-mers
AGTTCAAC	0.0229 % of ANNNNAAN 8-mers
ATTTCAAA	0.0866 % of ANNNNAAN 8-mers
AAAACAAT	0.0736 % of ANNNNAAN 8-mers
ATCGTAAG	0.0343 % of ANNNNAAN 8-mers
AATAGAAT	0.113 % of ANNNNAAN 8-mers
AGATCAAA	0.0393 % of ANNNNAAN 8-mers
AGCGAAAC	0.0183 % of ANNNNAAN 8-mers
AACGAAAT	0.0744 % of ANNNNAAN 8-mers
ACAACAAC	0.0187 % of ANNNNAAN 8-mers
ACAAAAAC	0.0488 % of ANNNNAAN 8-mers

Sequence	binding signal
ATTATAAA	0.152 % of ANNNNAAN 8-mers
AACATAAA	0.101 % of ANNNNAAN 8-mers
AGATTAAT	0.147 % of ANNNNAAN 8-mers
AGTTCAAT	0.0446 % of ANNNNAAN 8-mers
ACATGAAG	0.0378 % of ANNNNAAN 8-mers
ACCCGAAG	0.0126 % of ANNNNAAN 8-mers
ACGCAAAC	0.0614 % of ANNNNAAN 8-mers
AATCAAAT	0.295 % of ANNNNAAN 8-mers
ACCGCAAT	0.0164 % of ANNNNAAN 8-mers
ATAGCAAC	0.0183 % of ANNNNAAN 8-mers
AACGAAAA	0.0522 % of ANNNNAAN 8-mers
AGGTAAAC	0.0534 % of ANNNNAAN 8-mers
AATGGAAT	0.138 % of ANNNNAAN 8-mers
ACATAAAA	0.103 % of ANNNNAAN 8-mers
ATTGGAAA	0.0927 % of ANNNNAAN 8-mers
ACAATAAT	0.0778 % of ANNNNAAN 8-mers
AGAAAAAA	0.0767 % of ANNNNAAN 8-mers
ACACAAAG	0.0309 % of ANNNNAAN 8-mers
AACTGAAG	0.0256 % of ANNNNAAN 8-mers
ACATCAAA	0.0374 % of ANNNNAAN 8-mers

Biological target: T1, POU2 (OCT2 POU domain) (human, UniProt P09086 175-386)
T1 sequence: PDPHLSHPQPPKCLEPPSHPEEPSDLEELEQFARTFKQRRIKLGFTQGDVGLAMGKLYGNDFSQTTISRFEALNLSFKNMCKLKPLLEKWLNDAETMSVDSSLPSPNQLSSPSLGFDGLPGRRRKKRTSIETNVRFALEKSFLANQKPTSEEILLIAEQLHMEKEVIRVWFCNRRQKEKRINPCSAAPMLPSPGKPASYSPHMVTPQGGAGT
Test: as above
Settings: protein: recombinant; dsDNA, one strand shown
Method in brief: as §1

Sequence	binding signal
AGGACAAT	0.0345 % of ANNNNAAN 8-mers
ACGTCAAA	0.0178 % of ANNNNAAN 8-mers
ACTATAAG	0.0339 % of ANNNNAAN 8-mers
AATCTAAC	0.0339 % of ANNNNAAN 8-mers
ACTTTAAG	0.0299 % of ANNNNAAN 8-mers
AGCGGAAC	0.0224 % of ANNNNAAN 8-mers
AATGCAAA	1.1 % of ANNNNAAN 8-mers
ATTTAAAG	0.185 % of ANNNNAAN 8-mers
ATGCGAAC	0.0357 % of ANNNNAAN 8-mers
ATCCCAAT	0.038 % of ANNNNAAN 8-mers
AGTTCAAC	0.0173 % of ANNNNAAN 8-mers
ATTTCAAA	0.0852 % of ANNNNAAN 8-mers
AAAACAAT	0.0604 % of ANNNNAAN 8-mers
ATCGTAAG	0.0449 % of ANNNNAAN 8-mers
AATAGAAT	0.136 % of ANNNNAAN 8-mers
AGATCAAA	0.0483 % of ANNNNAAN 8-mers
AGCGAAAC	0.023 % of ANNNNAAN 8-mers
AACGAAAT	0.0783 % of ANNNNAAN 8-mers
ACAACAAC	0.0104 % of ANNNNAAN 8-mers
ACAAAAAC	0.0397 % of ANNNNAAN 8-mers

Sequence	binding signal
ATTATAAA	0.204 % of ANNNNAAN 8-mers
AACATAAA	0.125 % of ANNNNAAN 8-mers
AGATTAAT	0.207 % of ANNNNAAN 8-mers
AGTTCAAT	0.0432 % of ANNNNAAN 8-mers
ACATGAAG	0.0449 % of ANNNNAAN 8-mers
ACCCGAAG	0.0109 % of ANNNNAAN 8-mers
ACGCAAAC	0.0437 % of ANNNNAAN 8-mers
AATCAAAT	0.212 % of ANNNNAAN 8-mers
ACCGCAAT	0.019 % of ANNNNAAN 8-mers
ATAGCAAC	0.0184 % of ANNNNAAN 8-mers
AACGAAAA	0.0529 % of ANNNNAAN 8-mers
AGGTAAAC	0.0558 % of ANNNNAAN 8-mers
AATGGAAT	0.212 % of ANNNNAAN 8-mers
ACATAAAA	0.114 % of ANNNNAAN 8-mers
ATTGGAAA	0.0794 % of ANNNNAAN 8-mers
ACAATAAT	0.0978 % of ANNNNAAN 8-mers
AGAAAAAA	0.0857 % of ANNNNAAN 8-mers
ACACAAAG	0.0196 % of ANNNNAAN 8-mers
AACTGAAG	0.0391 % of ANNNNAAN 8-mers
ACATCAAA	0.0391 % of ANNNNAAN 8-mers
